Screening results from PubChem BioAssay.
Only some compounds are listed: those with a hit (about 1.7% of all), similar ones and a draw of the others.
RecA intein inh = Mtb RecA intein splicing inhibitors, primary screen, biochemical, fluorescence, HTS; Protein RecA (Mycobacterium tuberculosis (strain ATCC 25618 / H37Rv)), P9WHJ3; cell-free RecA intein splicing; inhibition, % (test concentration not listed); hit rate 0.75% among 290,000; in the data active = inhibition above about 30%;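 note: 0% = vehicle wells and 100% = reference inhibitor control wells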
3CLpro inhibitor = SARS-CoV 3CLpro protease inhibitors, primary screen, biochemical, quenched FRET. inhibition, % at 6 µM. hit rate 0.14% among 290,000. Replicase polyprotein 1ab (Severe acute respiratory syndrome coronavirus), P0C6X7. recombinant SARS-CoV 3CLpro, quenched FRET peptide cleavage; in the data active = inhibition above about 12%
CCHF vOTU inh-1 = CCHFV vOTU protease inhibitors, primary screen, biochemical, Pep-AMC substrate, fluorescence; Crimean-Congo hemorrhagic fever virus L polyprotein viral ovarian tumor (vOTU) protease …; AID 651958, 2012; hit rate 0.55% among 370,000; inhibition, % at 11.5 µM; note: 0% = vehicle wells with enzyme and 100% = no enzyme wells
SSB-PriA inh = inhibitors of Klebsiella pneumoniae PriA binding to SSB C-terminal tail, primary screen, biochemical, AlphaScreen. hit rate 0.6% among 430,000. AlphaScreen SSBct-PriA binding, biotinylated peptide. inhibition, % at 33 µM; in the data active = inhibition mostly above about 37%, no sharp cut-off; inactive = mostly below about 20%;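 note: plate controls were negative control peptide for no effect and reference peptide for full effect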
VHR inh abs = VHR1 phosphatase inhibitors, primary screen, biochemical, absorbance, uHTS. recombinant VHR phosphatase, pNPP absorbance. hit rate 0.52% among 290,000. inhibition, % at 13.3 µM. Dual specificity protein phosphatase 3 (Homo sapiens), P51452; in the data active = inhibition above about 50%
Target sequence (P51452 whole entry, looked up): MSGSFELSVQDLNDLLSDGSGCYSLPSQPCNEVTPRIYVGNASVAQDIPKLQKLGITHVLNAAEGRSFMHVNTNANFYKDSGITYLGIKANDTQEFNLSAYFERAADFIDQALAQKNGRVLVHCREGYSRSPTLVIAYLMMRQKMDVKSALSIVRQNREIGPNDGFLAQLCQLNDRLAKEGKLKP
CCHF vOTU inh-2 = CCHFV vOTU protease inhibitors, confirmation, biochemical, Pep-AMC substrate, fluorescence; Recombinant CCHFV vOTU; shares compounds with CCHF vOTU inh-1; hit rate 17% among 1,900; inhibition, % at 11.5 µM
The depositor's hits bear a star; x = no result shown. Cut-off read from the data, not from the text of the source, unless noted: active = inhibition above about 30%; inactive = the rest.

SMILES	RecA intein inh	3CLpro inhibitor	CCHF vOTU inh-1	SSB-PriA inh	VHR inh abs	CCHF vOTU inh-2
CC1=NN(c2cccc(Cl)c2)C(=O)C1	94.4*	3.7	44.5*	-4.0	3.3	2.4
COc1cc(=O)n(-c2ccc(F)cc2)nc1C(=O)N1CCCc2ccccc21	x	x	x	6.0	x	x
O=c1oc2ccccc2c(N2CCCC2)c1[N+](=O)[O-]	-1.7	1.7	31.5*	-7.8	15.2	-15.0
CN(CC#CCNC(=O)C(C)(C)C)Cc1ccccc1	x	x	x	-4.0	x	x
Cc1ccc(-n2c(-c3cnccn3)n[nH]c2=S)cc1	-2.0	3.8	29.6*	-15.4	17.5	-9.8
O=C(Nc1c(-c2ccccc2)nc2ccccn12)c1c[nH]c(=O)n(Cc2ccco2)c1=O	x	x	x	-8.0	x	x
Cc1nnc(NN=Cc2cc(C)n(-c3ccc(F)cc3)c2C)n1N	x	x	x	32.3	x	x
NC(=O)C1CCN(C2=C(NS(=O)(=O)c3ccc(Br)cc3)C(=O)c3ccccc3C2=O)CC1	5.8	5.8	38.9*	25.6	-24.0	-2.0
Cn1cccc(C(=O)Nc2ccc3c(c2)N(C(=O)C(C)(C)C)CC3)c1=O	x	x	x	0.0	x	x
CCOC(=O)[C@]12CCC=C1N(Cc1ccc(Cl)cc1Cl)C(=O)[C@H](CC(=O)NCc1ccc(C)o1)C2	x	x	34.5*	x	x	-11.4
CCc1ccc(OCC(=O)Nc2ccc(S(=O)(=O)Nc3cc(C)on3)cc2)c(Br)c1	6.8	11.1	44.0*	4.7	-28.8	1.8
CCCCc1c(-c2ccccc2OC)ncn1Cc1ccc(F)cc1F	x	x	33.3*	x	x	0.3
COc1ccc(C(=O)c2c3ccc([N+](=O)[O-])cc3[n+]([O-])n2CCCC(N)=O)cc1	6.4	x	11.3	-7.0	x	x
Cc1cc[n+](-c2[nH]c(=O)sc2/C=N/N=C(\[O-])c2ccncc2)cc1	-2.7	-3.4	30.6*	x	22.4	-17.9
CCCCCC[N+](C)(C)CCSSCC[N+](C)(C)CCCCCC	-0.8	4.7	-10.6	1.6	-23.4	x
CS(=O)(=O)Nc1cccc(NC(=O)C2CN(c3nc4c(C(F)(F)F)cccc4s3)C2)c1	x	x	x	-8.0	x	x
O=C(CN1CCC(n2nnc3cc(F)ccc32)CC1)NC1CC1	0.0	3.2	-0.9	14.0	4.9	x
CN1CCN(C(c2ccccn2)c2cc(Cl)c3cccnc3c2O)CC1 (stereo not drawn)	4.7	3.2	6.8	91.0	12.9	x
Cc1ccc(Nc2cc(-n3cccn3)ncn2)c(C)c1	1.1	1.1	63.9*	-1.1	7.3	-2.0
COc1ccc(CN(C)C(=O)[C@H]2O[C@@H](n3ccc(=O)[nH]c3=O)[C@H](O)[C@@H]2O)cc1OC	x	x	30.1*	x	x	2.5
Nc1ccc2nc(-c3ccc(-c4nc5ccc(N)cc5[nH]4)cc3)[nH]c2c1	-18.0	-17.5	35.9*	-14.4	-41.0	-8.6
Fc1ccc(Nc2cncc(-c3ccsc3)c2)cc1Cl	x	x	93.6*	x	x	13.5
CN(C)S(=O)(=O)Nc1cccnc1	x	x	x	9.0	x	x
COc1cccc(OCc2cc(C(=O)N(C)C3CCOCC3)no2)c1	1.2	-8.2	29.7*	1.2	-6.8	-9.5
Oc1ccc2c3c1O[C@H]1c4[nH]c5c(c4CC4(O)C(C2)N(CC2CC2)CCC314)CC1(O)[C@H]2Cc3ccc(O)c4c3[C@@]1(CCN2CC1CC1)C5O4 (stereo partly drawn)	x	x	6.4	x	x	x
SMILES	RecA intein inh	3CLpro inhibitor	CCHF vOTU inh-1	SSB-PriA inh	VHR inh abs	CCHF vOTU inh-2
O=C(CN1C(=O)c2ccccc2C1=O)Nc1cccc2cccnc12	-0.3	3.6	-1.4	-6.3	33.5	x
CCCc1c(-c2cccc(F)c2)ncn1Cc1ccccc1OC	x	x	36.8*	x	x	7.5
O=C(O)c1ccc(NC(=O)C2C3CCC(C3)C2C(=O)O)cc1 (stereo not drawn)	-3.6	5.2	6.1	-1.5	12.0	x
Cc1cc(C)c(OCC(=O)Nc2cc(C(=O)O)cc(C(=O)O)c2)cc1C	-0.9	5.3	5.6	1.3	-16.0	x
Cc1[nH][nH]c(=O)c1C(c1c(C)[nH][nH]c1=O)c1cn(C)c2ccccc12	x	1.6	44.1*	-12.9	25.2	-32.2
COCCNC(=O)NC12CC3(C)CC(C)(CC(C)(C3)C1)C2	2.3	-0.9	35.0*	1.1	2.1	-4.2
CC1(C(=O)NCc2cccc(C(F)(F)F)c2)CCN1CCc1ccccc1 (stereo not drawn)	x	x	31.5*	x	x	2.8
C[C@H](CO)N1C[C@H](C)[C@@H](CN(C)Cc2ccc(-c3ccccc3)cc2)Oc2ncc(C#C[C@@H](C)O)cc2C1=O	x	x	32.8*	x	x	-24.7
O=C(O)c1cc(-c2ccccc2F)n[nH]1	x	x	x	-3.0	x	x
O=C(Nc1cccc(Cl)c1)c1ccccc1	x	x	0.8	-7.3	x	x
CN1CCC/C1=C/C=C1\SC(=S)NC1=O	x	-8.9	40.2*	-1.1	-0.2	33.3*
CCc1nnc(N/N=C/c2c(F)cccc2Cl)n1N	4.0	1.3	87.5*	x	-24.2	-12.2
COc1ccccc1C(CCNCc1ccc(N(C)C)cc1)c1ccc(OC(C)C)cc1 (stereo not drawn)	21.2	1.5	32.8*	1.2	x	-12.5
O=C(Nc1ccc2nsnc2c1)N1CCCCCC1	-4.9	-4.1	-1.6	-19.1	11.9	x
COc1ccc(NC(=O)COC(=O)c2cc(SC)ccc2Cl)c(OC)c1	-0.3	-8.7	30.2*	-19.7	13.3	-12.8
C=C1c2nc3ccccc3n2C=C(c2ccc(C)cc2)N1c1ccccc1	x	x	34.7*	0.6	x	-2.3
CCOc1ccc(CCN2C(=O)C(=O)N([C@@H](CC(C)C)CN3CCC[C@H]3CN3C(=O)C(=O)NC[C@@H]3Cc3ccc(O)cc3)C[C@@H]2Cc2ccccc2)cc1	x	x	30.5*	x	x	-9.1
CN1CCN(CC(=O)n2c3c(c4ccccc42)CCCC3)CC1	0.8	3.2	45.3*	8.0	35.1	-0.8
